Reference: PubChem BioAssay (EPA / NIEHS)
Activity calls are given as the source filed them. Rule for the calls: active = hit-call score of the fitted dose curve at least 0.9, where 1 is the maximum; inactive = score below 0.9.

Experiments:
Conditions in all cases: mRNA level, 48 h; actives raise or lower the signal
[1] = read-out: ABC Transporter (ABCB11), ABCB11 (gene 8647); experiment: LTEA_HepaRG_ABCB11: Life Technologies and Expression Analysis (LTEA) Assay for ABC Transporter (ABCB11) using HepaRG (AID 2283463)
Summary of the method: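 Using HepaRG cultures held in 0.5% DMSO, chemicals were tested at half-log dilutions from 100 uM for 48 h. Induction or suppression of ABCB11 mRNA, normalized to ACTB, GAPDH and POLR2A, was fitted bidirectionally against vehicle.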

[2] = read-out: ABC Transporter (ABCC2), ABCC2 (gene 1244); experiment: LTEA_HepaRG_ABCC2: Life Technologies and Expression Analysis (LTEA) Assay for ABC Transporter (ABCC2) using HepaRG (AID 2283464)
Summary of the method: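 HepaRG cells were plated 48 h, switched to serum-free induction medium, then exposed in duplicate for 48 h to 8 concentrations (top 100 uM, half-log steps, 0.5% DMSO). ABCC2 mRNA was measured by qRT-PCR normalized to ACTB/GAPDH/POLR2A; bidirectional fitting versus DMSO.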

[3] = read-out: Broad substrate specificity ATP-binding cassette transporter ABCG2 (Homo sapiens) (UniProt Q9UNQ0); experiment: LTEA_HepaRG_ABCG2: Life Technologies and Expression Analysis (LTEA) Assay for ABC Transporter (ABCG2) using HepaRG (AID 2283465)
Summary of the method: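 Gene expression of ABCG2 in HepaRG liver cells is quantified by qRT-PCR following 48 h exposure across an eight-point series topping at 100 uM. Values come from bidirectional fitting relative to DMSO vehicle.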

[4] = read-out: ATP-citrate lyase (ACLY), ACLY (gene 47); experiment: LTEA_HepaRG_ACLY: Life Technologies and Expression Analysis (LTEA) Assay for ATP-citrate lyase (ACLY) using HepaRG (AID 2283466)
Summary of the method: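 ACLY expression changes in human HepaRG liver cells are quantified by qRT-PCR after 48 h exposure to test chemicals (maximum 100 uM, half-log steps). Values are fitted in both directions relative to 0.5% DMSO vehicle.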

[5] = read-out: Peroxisomal acyl-coenzyme A oxidase 1 (ACOX1) gene, ACOX1 (gene 51); experiment: LTEA_HepaRG_ACOX1: Life Technologies and Expression Analysis (LTEA) Assay for Peroxisomal acyl-coenzyme A oxidase 1 (ACOX1) gene using HepaRG (AID 2283467)
Summary of the method: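 Human HepaRG hepatic cultures, 48 h treatment with test chemicals up to 100 uM. ACOX1 expression read by qRT-PCR relative to 0.5% DMSO vehicle.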

[6] = read-out: Alkaline Phosphatase, Placental (ALPP) gene, ALPP (gene 250); experiment: LTEA_HepaRG_ALPP: Life Technologies and Expression Analysis (LTEA) Assay for Alkaline Phosphatase, Placental (ALPP) gene using HepaRG (AID 2283468)
Summary of the method: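 Differentiated human HepaRG cells were plated and cultured 48 h, then exposed in duplicate for 48 h in serum-free induction medium to eight half-log concentrations from 100 uM in 0.5% DMSO. ALPP mRNA was measured by TaqMan qRT-PCR, normalized to ACTB, GAPDH, POLR2A.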

[7] = read-out: Bcl-2 (BAD) gene, BAD (gene 572); experiment: LTEA_HepaRG_BAD: Life Technologies and Expression Analysis (LTEA) Assay for Bcl-2 (BAD) gene using HepaRG (AID 2283469)
Summary of the method: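 Activity values reflect up- or down-regulation of BAD mRNA in human HepaRG hepatic cells treated 48 h in serum-free medium, with eight-point half-log dosing capped at 100 uM and 0.5% DMSO vehicle.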

[8] = read-out: Bcl-2 (BAX) gene, BAX (gene 581); experiment: LTEA_HepaRG_BAX: Life Technologies and Expression Analysis (LTEA) Assay for Bcl-2 (BAX) gene using HepaRG (AID 2283470)
Summary of the method: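 qRT-PCR read-out of BAX mRNA, normalized to three housekeeping genes, after 48 h chemical exposure of human HepaRG cells in serum-free induction medium; eight-point half-log series, top 100 uM, 0.5% DMSO vehicle; bidirectional fit versus DMSO.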

[9] = read-out: adenosine kinase (ADK) gene, ADK (gene 132); experiment: LTEA_HepaRG_ADK: Life Technologies and Expression Analysis (LTEA) Assay for adenosine kinase (ADK) gene using HepaRG (AID 2283471)
Summary of the method: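 Differentiated HepaRG cells dosed 48 h in serum-free induction medium, 0.5% DMSO vehicle, eight half-log concentrations from 100 uM, in duplicate. ADK mRNA by TaqMan qRT-PCR normalised to ACTB, GAPDH, POLR2A; bidirectional fit versus DMSO.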

[10] = read-out: Alpha-fetoprotein (AFP) gene, AFP (gene 174); experiment: LTEA_HepaRG_AFP: Life Technologies and Expression Analysis (LTEA) Assay for Alpha-fetoprotein (AFP) gene using HepaRG (AID 2283472)
Summary of the method: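 qRT-PCR (Fluidigm TaqMan) readout of AFP transcript, normalized to three housekeeping genes, fitted bidirectionally against 0.5% DMSO baseline. HepaRG cells received chemicals for 48 h in serum-free induction medium, top concentration 100 uM, half-log steps.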

[11] = read-out: BCL2L11 (gene 10018); experiment: LTEA_HepaRG_BCL2L11: Life Technologies and Expression Analysis (LTEA) Assay for Bcl-2 (BCL2L11) gene using HepaRG (AID 2283473)
Summary of the method: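 Differentiated human HepaRG cells in serum-free induction medium were exposed in duplicate for 48 h to eight concentrations (top 100 uM, half-log steps, 0.5% DMSO). BCL2L11 mRNA was quantified by TaqMan qRT-PCR, normalized to ACTB/GAPDH/POLR2A, bidirectional fit versus DMSO.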

[12] = read-out: Apolipoprotein A-V (APOA5) gene, APOA5 (gene 116519); experiment: LTEA_HepaRG_APOA5: Life Technologies and Expression Analysis (LTEA) Assay for Apolipoprotein A-V (APOA5) gene using HepaRG (AID 2283474)
Summary of the method: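 Differentiated human HepaRG cells were exposed in duplicate for 48 h to eight half-log concentrations from 100 uM in 0.5% DMSO. APOA5 mRNA was quantified by TaqMan qRT-PCR, normalized to ACTB, GAPDH and POLR2A, and fitted bidirectionally against DMSO.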

[13] = read-out: Bcl-2 (BID) gene, BID (gene 637); experiment: LTEA_HepaRG_BID: Life Technologies and Expression Analysis (LTEA) Assay for Bcl-2 (BID) gene using HepaRG (AID 2283476)
Summary of the method: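 HepaRG, 48 h exposure, 8-pt half-log series, top 100 uM, 0.5% DMSO vehicle, duplicates. Readout: BID mRNA by TaqMan qRT-PCR; housekeeping-normalized; bidirectional curve fit vs DMSO baseline.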

[14] = read-out: Caspase-3 (Homo sapiens) (UniProt P42574); experiment: LTEA_HepaRG_CASP3: Life Technologies and Expression Analysis (LTEA) Assay for cysteine-aspartic acid protease (CASP3) using HepaRG (AID 2283477)
Summary of the method: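 Differentiated human HepaRG cells in serum-free induction medium were exposed 48 h to 8-point half-log concentrations from 100 uM (0.5% DMSO vehicle). CASP3 mRNA was measured by qRT-PCR, normalised to ACTB, GAPDH and POLR2A, with bidirectional fitting against DMSO.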

[15] = read-out: Cytochrome P450 (CYP24A1), CYP24A1 (gene 1591); experiment: LTEA_HepaRG_CYP24A1: Life Technologies and Expression Analysis (LTEA) Assay for Cytochrome P450 (CYP24A1) using HepaRG (AID 2283478)
Summary of the method: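 Differentiated HepaRG cells, pre-cultured 48 h, were exposed in duplicate for 48 h in serum-free induction medium to 8 half-log concentrations (top 100 uM, 0.5% DMSO). CYP24A1 mRNA was quantified by TaqMan qRT-PCR, normalized to ACTB/GAPDH/POLR2A, fitted bidirectionally versus DMSO.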

[16] = read-out: Cytochrome P450 (CYP1A2), CYP1A2 (gene 1544); experiment: LTEA_HepaRG_CYP1A2: Life Technologies and Expression Analysis (LTEA) Assay for Cytochrome P450 (CYP1A2) using HepaRG (AID 2283479)
Summary of the method: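 Differentiated human HepaRG cells in serum-free induction medium were exposed in duplicate for 48 h to 8-point half-log concentrations up to 100 uM in 0.5% DMSO. CYP1A2 mRNA measured by qRT-PCR, normalized to ACTB, GAPDH, POLR2A; bidirectional fit vs DMSO.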

[17] = read-out: cysteine-aspartic acid protease (CASP8), CASP8 (gene 841); experiment: LTEA_HepaRG_CASP8: Life Technologies and Expression Analysis (LTEA) Assay for cysteine-aspartic acid protease (CASP8) using HepaRG (AID 2283480)
Summary of the method: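 Concentration-response in duplicate up to 100 uM (half-log steps, 0.5% DMSO) on differentiated HepaRG cultures for 48 h. Expression change of CASP8 mRNA is determined by TaqMan qRT-PCR with housekeeping-gene normalization.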

[18] = read-out: Cytochrome P450 (CYP2B6), CYP2B6 (gene 1555); experiment: LTEA_HepaRG_CYP2B6: Life Technologies and Expression Analysis (LTEA) Assay for Cytochrome P450 (CYP2B6) using HepaRG (AID 2283481)
Summary of the method: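 Differentiated HepaRG cells, serum-free induction medium, exposed 48 h in duplicate to 8-point half-log concentrations from 100 uM in 0.5% DMSO. CYP2B6 mRNA by qRT-PCR, normalized to ACTB, GAPDH, POLR2A; bidirectional fit versus DMSO.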

[19] = read-out: Apoptosis regulator Bcl-2 (Homo sapiens) (UniProt P10415); experiment: LTEA_HepaRG_BCL2: Life Technologies and Expression Analysis (LTEA) Assay for Bcl-2 gene using HepaRG (AID 2283475)
Summary of the method: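 qRT-PCR read-out (Fluidigm TaqMan) of BCL2 transcript, normalised to three housekeeping genes, after 48 h chemical exposure of HepaRG cells; 8-point half-log series, top 100 uM, 0.5% DMSO vehicle. Gain or loss of signal fitted relative to DMSO baseline.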

[20] = read-out: Cytochrome P450 2C19 (Homo sapiens) (UniProt P33261); experiment: LTEA_HepaRG_CYP2C19: Life Technologies and Expression Analysis (LTEA) Assay for CYP2C19 using HepaRG (AID 2283482)
Summary of the method: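 Differentiated human HepaRG cells were exposed for 48 h in serum-free induction medium to 8 concentrations (top 100 uM, half-log steps, 0.5% DMSO). CYP2C19 mRNA was measured by qRT-PCR, normalized to ACTB/GAPDH/POLR2A, and fitted bidirectionally against DMSO.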

Measured: AC50

Chain of Caspase-3 (Homo sapiens) (P42574 whole entry, looked up): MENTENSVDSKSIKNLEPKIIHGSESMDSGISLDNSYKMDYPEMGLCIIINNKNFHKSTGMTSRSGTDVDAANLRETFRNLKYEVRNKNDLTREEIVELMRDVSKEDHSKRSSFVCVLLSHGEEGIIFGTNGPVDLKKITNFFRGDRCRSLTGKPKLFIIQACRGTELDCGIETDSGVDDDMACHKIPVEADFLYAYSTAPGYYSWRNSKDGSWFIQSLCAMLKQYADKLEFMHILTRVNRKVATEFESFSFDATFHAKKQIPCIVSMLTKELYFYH
Chain of Cytochrome P450 2C19 (Homo sapiens) (P33261 whole entry, looked up): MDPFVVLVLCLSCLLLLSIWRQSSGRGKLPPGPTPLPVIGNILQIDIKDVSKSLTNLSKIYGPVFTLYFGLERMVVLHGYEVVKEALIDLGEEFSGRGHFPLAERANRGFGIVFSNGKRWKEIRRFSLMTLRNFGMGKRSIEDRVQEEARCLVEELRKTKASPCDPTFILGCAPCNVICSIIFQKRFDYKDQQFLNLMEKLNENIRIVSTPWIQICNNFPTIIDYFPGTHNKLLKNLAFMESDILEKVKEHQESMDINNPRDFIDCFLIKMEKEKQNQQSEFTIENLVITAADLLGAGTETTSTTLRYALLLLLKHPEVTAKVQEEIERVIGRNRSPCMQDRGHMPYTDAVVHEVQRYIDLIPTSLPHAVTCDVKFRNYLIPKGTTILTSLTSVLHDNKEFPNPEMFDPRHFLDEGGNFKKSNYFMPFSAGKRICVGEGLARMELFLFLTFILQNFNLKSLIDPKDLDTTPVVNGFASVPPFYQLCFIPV
Chain of Broad substrate specificity ATP-binding cassette transporter ABCG2 (Homo sapiens) (Q9UNQ0 whole entry, looked up): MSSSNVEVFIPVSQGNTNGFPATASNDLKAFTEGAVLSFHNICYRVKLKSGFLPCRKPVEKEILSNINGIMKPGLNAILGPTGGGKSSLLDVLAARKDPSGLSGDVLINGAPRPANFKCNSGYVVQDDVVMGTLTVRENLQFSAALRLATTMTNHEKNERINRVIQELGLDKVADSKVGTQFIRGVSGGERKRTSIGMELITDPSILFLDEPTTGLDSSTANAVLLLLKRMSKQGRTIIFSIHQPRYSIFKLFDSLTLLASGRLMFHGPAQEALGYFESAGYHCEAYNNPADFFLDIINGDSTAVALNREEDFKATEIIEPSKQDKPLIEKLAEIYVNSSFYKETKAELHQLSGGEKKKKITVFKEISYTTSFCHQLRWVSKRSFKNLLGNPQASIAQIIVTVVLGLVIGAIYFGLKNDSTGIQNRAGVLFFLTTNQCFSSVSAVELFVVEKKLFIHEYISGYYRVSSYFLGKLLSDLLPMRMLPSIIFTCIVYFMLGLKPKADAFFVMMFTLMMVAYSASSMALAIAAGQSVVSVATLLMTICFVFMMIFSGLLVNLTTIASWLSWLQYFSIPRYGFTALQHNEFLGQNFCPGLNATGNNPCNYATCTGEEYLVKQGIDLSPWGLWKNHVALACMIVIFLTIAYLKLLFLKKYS
Chain of Apoptosis regulator Bcl-2 (Homo sapiens) (P10415 whole entry, looked up): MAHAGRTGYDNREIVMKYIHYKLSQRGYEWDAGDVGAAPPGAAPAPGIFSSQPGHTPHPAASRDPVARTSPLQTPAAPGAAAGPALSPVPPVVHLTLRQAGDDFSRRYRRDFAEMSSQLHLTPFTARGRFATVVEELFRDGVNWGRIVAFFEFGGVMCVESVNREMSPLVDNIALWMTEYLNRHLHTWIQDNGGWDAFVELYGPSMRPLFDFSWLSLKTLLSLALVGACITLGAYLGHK

CC(=NC#N)N(C)Cc1ccc(Cl)nc1
active: [18] 50 µM
not listed: [19] | [20]
inactive: all other assays above

Cc1ccn2nc(S(=O)(=O)Nc3c(F)cccc3F)nc2n1
inactive: all assays above

CCOC(=O)CC(SP(=O)(OC)OC)C(=O)OCC (stereo unspecified)
active: [1] 22.7 µM | [18] 50 µM
not listed: [20]
inactive: all other assays above

CC(Oc1cccc(Cl)c1)C(=O)O (stereo unspecified)
active: [2] 20.2 µM | [3] 5.79 µM | [18] 2.24 µM | [20] 7.31 µM
inactive: all other assays above

Nc1c(Cl)cc([N+](=O)[O-])cc1Cl
active: [1] 37.4 µM | [2] 84.2 µM | [3] 80.4 µM | [5] 22.8 µM | [6] 50 µM | [9] 64.1 µM | [10] 39.3 µM | [11] 50 µM | [12] 68.5 µM | [19] 50 µM | [13] 83.3 µM | [14] 17.3 µM | [16] 13 µM | [17] 50 µM | [18] 11.8 µM
inactive: [4] | [7] | [8] | [15]

CON=C(C(=O)OC)c1ccccc1CON=C(C)c1cccc(C(F)(F)F)c1
active: [1] 85.5 µM
inactive: all other assays above
